# Bioassay records: PubChem, National Center for Advancing Translational Sciences (NCATS)
# MARV entry inh – blocks Marburg virus binding to or entry into cells | 300,000 compounds, 1.8% hits | Marburg virus pseudotyped entry inhibition, cell reporter | AID 540276 | Potency, µM (top dose mostly 37.8 µM), inactives show at the top dose activity change, negative = inhibition, most hits filed as inhibitors; calls by dose curve; tested in HEK293 cells; further: potency means the concentration at half of the fitted maximal effect
# VACV mCherry inh – inhibitors of vaccinia virus infection (mCherry reporter signal) | Vaccinia virus mCherry reporter infection, fluorescence | 310,000 compounds, 0.63% hits | Potency, µM (doses to about 36.5 µM), for the others: at the top dose activity change, negative = inhibition, hits mostly inhibitors | AID 720579; calls by dose curve; tested in A549 cells; further: potency means the concentration at half of the fitted maximal effect; nearly all actives have a fitted effect of over 35% in size
# HCMV inh – human cytomegalovirus inhibition; HFF cells, HCMV-luciferase reporter, 72 h; active compounds read low; activity change, negative = inhibition, % at 57.5 µM; 410,000 compounds, 4.5% hits; AID 1259415; in the data active means activity change below about -60%; inconclusive means no clear call, values can overlap the other calls; inactive means above about -39%
#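 Two compound doses tested in HFFs infected with HCMV-luciferase, MOI 1 PFU/cell, 72 h at 37C. Lysate luminescence read with OneGlo; data normalized against buffer-only and 10uM Salinomycin inhibitor controls.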
# Lassa entry inh – inhibitors of Lassa virus binding or cell entry. Potency, µM (titrated, usually from 37.9 µM), for the others: at the top dose activity change, negative = inhibition, most hits filed as inhibitors. AID 540256. 300,000 compounds, 1.2% hits. Lassa virus pseudotype entry inhibition, cell reporter; calls by dose curve; tested in HEK293 cells; further: potency means the concentration at half of the fitted maximal effect; nearly all actives have a fitted effect of over 50% in size
# VACV Venus inh – vaccinia inhibition (Venus reporter) | Vaccinia virus Venus reporter expression, fluorescence | Potency, µM (top dose mostly 36.5 µM), for the others: at the highest dose activity change, negative = inhibition, most hits filed as inhibitors | AID 720580 | 330,000 compounds, 0.46% hits; calls by dose curve; tested in A549 cells; further: potency means the concentration at half of the fitted maximal effect; nearly all actives have a fitted effect of over 30% in size
# FMDV inh – antivirals against foot and mouth disease virus. FMDV antiviral cell-based qHTS. Potency, µM (series often up to 57.9 µM), for the others: top-dose activity change, negative = inhibition, actives largely listed as inhibitors. 410,000 compounds, 1.2% hits; calls by dose curve; tested in HEK293T cells; further: read-out not given here; potency means the concentration at half of the fitted maximal effect; nearly all actives have a fitted effect of over 45% in size
# Starred values were filed as active, the others as inactive; i = inactive; ? = inconclusive; . = not tested or not shown; ! = not active in a repeat; [ ] = another dose, or the depositor's remark. Hits are enriched below; roughly 6.5% of the tested compounds scored in any of these assays. On the % scale 0 is the no-effect control and ±100 the full control effect.
SMILES,MARV entry inh,VACV mCherry inh,HCMV inh,Lassa entry inh,VACV Venus inh,FMDV inh
O=C(NCCn1ccc2ccccc21)c1ccc(Cl)cc1,?,-18%,95,24%[46.1 µM],-15%,45%
CCOc1ccccc1N(CC(=O)Nc1cc(OC)ccc1OC)S(=O)(=O)c1ccccc1,.,.,-102*,.,.,-15%
COc1cc(/C=N\NC(=O)CNC(=O)C2COc3ccccc3O2)ccc1O (stereo unspecified),1%,-18%,28,8%,-17%,-22%
COc1ccc(Cn2c(=O)[nH]c3cc(C(=O)N4CCN(c5cccc(OC)c5)CC4)ccc3c2=O)cc1,-19%[46.1 µM],-17%,-9,5%[46.1 µM],-7%,?
O=C1CC(c2ccc(O[C@@H]3OC(CO)[C@@H](O)C(O)C3O)cc2)Oc2cc(O)ccc21 (stereo partly specified),.,.,.,.,.,8%
COc1cc2ncn(-c3cc(OCc4ccccc4Cl)c(C(N)=O)s3)c2cc1OC,.,.,.,0.63µM*,.,.
COc1cc(=O)n2c(c1C(=O)NCc1ccco1)CCN(C(=O)c1ccccc1-c1ncc[nH]1)CC2,.,-5%,.,.,-6%,0%
Nc1nonc1C(=O)NCCNCc1cc(Br)ccc1OCc1ccccc1F,?,.,-62*,-19%,.,?
CN1CCN(S(=O)(=O)c2ccc(N(C)Cc3ccc(C(F)(F)F)cc3)c([N+](=O)[O-])c2)CC1,10µM*,-23%,?,?,?,?
COCCCNC1=C(Cl)C(=O)c2ccccc2C1=O,-22%[46.1 µM],?,-22,25%[46.1 µM],-20%,4%
COCC(=O)Nc1cc(C(=O)N2CCN(c3ccc(Cl)cn3)CC2)c2c(c1)nc(C1CCC1)n2C,.,-1%,.,.,5%,-11%
COC(=O)c1ccccc1NC(=O)Cn1c(=O)n(CCCC(=O)NCCc2ccc(OC)c(OC)c2)c(=O)c2ccccc21,2%[46.1 µM],-5%,13,2%[46.1 µM],-7%,8%
Fc1ccc(-n2ncc3c(N4CCCCCC4)ncnc32)cc1,.,-1%,-3,-1%[46.1 µM],-4%,?
CCc1ccc(NC(=O)c2ccc3c(c2)N(Cc2ccc(C)cc2)CCS3)cc1,-11%[46.1 µM],-16%,52,-11%[46.1 µM],-19%,58%
COC(=O)/C(C#N)=C1\SC=C(C)N1c1ccccc1,4%,.,.,.,.,.
Cc1ccc(NC(=O)C(C)Sc2nnc(C)n2CC2CCCO2)cc1 (stereo unspecified),10%[46.1 µM],-3%,-71*,2%[46.1 µM],17%,-8%
C=CCC12OC3(OC)CC1[C@H](C)[C@@H](c1ccccc1)C2[C@]3(O)CC=C (stereo partly specified),6%[14.2 µM],.,.,.,.,.
Cn1cc(CN(CCCN2CCOCC2)C(=S)Nc2cccc(Cl)c2)c2ccccc21,?,?,-78*,?,-25%,-16%
COc1ccc(-c2ccc(CN3C(CC(C)C)C(=O)N(Cc4cn(CCC5OCCO5)nn4)CCS3(=O)=O)cc2)cc1OC (stereo unspecified),?,0%,-62*,.,-13%,-15%
C=CCOC(=O)c1[nH]c2c(c1C)C(=O)CC(c1ccco1)C2 (stereo unspecified),.,?,.,.,-22%,6%
O=C(COC(=O)c1ccccc1Cl)NC(=O)NCc1ccccc1,-1%,-5%,33,8.2µM*,-17%,24%
COc1ccc(CN(C(=O)c2snc(C(N)=O)c2N)C(C(=O)NC2CCCC2)c2ccc(OC)c(OC)c2)cc1 (stereo unspecified),-22%[46.1 µM],-3%,?,-14%[46.1 µM],-3%,18%
CCN1CCN(Cc2ccc(NC(=O)c3cc(NC(=O)C(=O)c4c[nH]c5ccccc45)cc(OC)c3)cc2C(F)(F)F)CC1,.,?,-101*,.,10µM*,?
CC(=O)C1=C(C)OC(N)=C(C#N)C1c1cccnc1 (stereo unspecified),-26%[46.1 µM],-2%,44,9%[46.1 µM],-1%,7%
Cc1ccccc1NC(=S)NCc1cccs1,?,.,22,13%,-8%,18%
SMILES,MARV entry inh,VACV mCherry inh,HCMV inh,Lassa entry inh,VACV Venus inh,FMDV inh
Oc1c(I)cc(I)c2cccnc12,3%,-26%,-100*,-9%,?,-22%
Cc1ccc(NC(=O)CSc2nn(-c3ccc(Cl)cc3)c(=S)s2)cc1S(=O)(=O)N(C)C,?,?,-83*,11µM*,?,?
C[n+]1ccnc2cc(Cl)ccc21,.,11µM*,.,.,2.2µM*,.
CCc1nnc(NC(=O)c2ccc(Cl)c(S(=O)(=O)N3CCc4ccccc4C3)c2)s1,4%,-3%,?,4%,3%,25µM*
Cc1cccc(C(=O)NC(=S)NCc2ccccc2)c1,14%,i,?,18µM*,-12%,30%
COC(=O)CC=C[C@@H](C)[C@@H](C=NOC[C@@H](O)[C@H]1O[C@@H]2OC(C)(C)O[C@H]2[C@@H]1O)OC,22%[14.2 µM],.,.,?,.,.
O=C(Nc1ccc(C(=O)N2CCOCC2)cc1)c1cc(-c2cccnc2)nc2ccc(Br)cc12,?,-26%,-107*,?,-20%,?
CCN(CC)CC(=O)Nc1cccc2c1C(=O)c1ccccc1C2=O,0%,.,9,-25%,.,-26%
Cc1c(C)c2ccc(OCC(=O)N[C@@H](Cc3ccccc3)C(=O)O)cc2oc1=O,.,-3%,-77*,.,-6%,-1%
Cc1ccccc1Cn1cccc(C(=O)Nc2nc3ccccc3s2)c1=O,.,-24%,-71*,?,-26%,22µM*
CCOC(=O)c1c(NC(=O)COc2cccc3c2CCN(C)C3=O)sc2c1CCC2,?,-17%,-63*,?,?,?
O=C(Oc1ccccc1N1C(=O)C2CCCCC2C1=O)c1ccc(Cl)cc1 (stereo unspecified),-20%,.,-108*,22%,.,7%
O=C1/C(=C/c2cccc([N+](=O)[O-])c2)CCc2ccccc21,?,-15%,-9,-18%,-8%,-18%
Cc1cc2c(C)nc3ccccc3c2o1,3%,.,-22,14%,-35%,-28%
Cc1cc(C)c(NC(=O)C(C)n2nc(-c3ccc(C)c(C)c3)ccc2=O)c(C)c1 (stereo unspecified),2%[46.1 µM],-19%,12,-11%[46.1 µM],-10%,-16%
CCCCCCCCCCCCCCCC(=O)O[C@H](CC(=O)O)C[N+](C)(C)C,-27%,.,.,.,.,-19%
Cc1nc(SCC(=O)Nc2nccs2)c(C#N)c(C)c1C,.,.,-69*,.,.,-25%
COc1cc(OC)c(NC(=O)c2ccc3nc(C(C)C)oc3c2)cc1Cl,.,i,-30,-5%[46.1 µM],-20%,13µM*
CCCCOc1ccc(S(=O)(=O)NCc2csc(-c3ccc(OC)cc3)n2)cc1,-5%[46.1 µM],-17%,96,4%[46.1 µM],-16%,-13%
O=C(Nc1cccc2ccccc12)c1csc([C@@H]2O[C@H](CO)[C@@H](O)[C@H]2O)n1,.,i,-8,.,2%,-6%
CN1CCN(c2ccc([N+](=O)[O-])c3no[n+]([O-])c23)CC1,0.56µM*,?,-98*,0.32µM*,?,5µM*
COc1cc2c(NC3CCN(C)CC3)nc(N3CCCN(C)CC3)nc2cc1OCCCCCN(C)C,.,?,.,.,13µM*,.
Cc1ccc2c(CC(=O)Nc3cc(C(F)(F)F)ccc3Cl)coc2c1C,-15%[46.1 µM],-17%,-19,-18%[46.1 µM],-16%,-14%
